Test results reported in PubChem BioAssay AID1476 (National Center for Advancing Translational Sciences (NCATS), 2009).
Hit rate of the full screen: of about 200,000 compounds, about 4,500 (2.2%) were called active. Not shown: some 12% with an inconclusive outcome. Shown is part of a subset that was picked to be rich in actives. Values without a mark were called inactive. The call rests on the fitted dose curve; in most records, active means well fitted inhibition curve with a large enough effect; inconclusive means small, poorly fitted or top-dose-only effect, or effect the other way; inactive means flat fitted curve, though single readings scatter.

molecular target: Cruzipain (Trypanosoma cruzi) (UniProt P25779); experiment: qHTS Assay for Promiscuous and Specific Inhibitors of Cruzain (without detergent); settings: purified cruzain, Z-FR-AMC fluorescence, no detergent; further: nearly all actives have a fitted effect of over 40% in size
Sequence (P25779 123-467 limits assumed): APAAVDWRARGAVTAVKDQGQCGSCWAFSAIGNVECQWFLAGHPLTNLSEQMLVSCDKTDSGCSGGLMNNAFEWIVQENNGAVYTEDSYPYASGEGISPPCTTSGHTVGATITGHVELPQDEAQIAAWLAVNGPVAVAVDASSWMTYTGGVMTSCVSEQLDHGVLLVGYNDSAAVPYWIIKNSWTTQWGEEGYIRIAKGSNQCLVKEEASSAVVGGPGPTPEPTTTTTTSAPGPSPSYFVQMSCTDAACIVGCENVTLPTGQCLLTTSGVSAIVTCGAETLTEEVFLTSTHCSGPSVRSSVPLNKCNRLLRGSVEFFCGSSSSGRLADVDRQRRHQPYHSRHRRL
Procedure: Cruzain is a cysteine protease from the tropical parasite Trypanosoma cruzi. Dual qHTS experiment was performed against the NCGC compound collection in order to 1) identify novel inhibitors of the enzyme and 2) profile the compound collection for promiscuous inhibitors operating via colloidal aggregation (by performing detergent-free and detergent-containing comparison screens). Cruzain was assayed by the use of fluorogenic coumarin-based substrate Z-FR-AMC: proteolytic cleavage releases AMC, whose fluorescence is measured at 360 nm excitation and 450 nm emission. Purified cruzain was supplied by the labs of Prof. James McKerrow and Brian Shoichet, UC San Francisco.
This assay had 0.00005% Triton X-100 concentration. See also releated assay "qHTS Assay for Promiscuous and Specific Inhibitors of Cruzain (with detergent)" with 0.01% Triton X-100.
See following references for additional details:
Assay Provider: Shoichet, Brian; University of California, San Fancisco
Screening Center PI: Austin, C.P.
Screening Center: NIH Chemical Genomics Center [NCGC]
Buffer: 100 mM Sodium Acetate, pH 5.5, 5 mM DTT, Triton X-100 concentration: 0.01%.
Buffer in columns 3 and 4 as negative control (no enzyme).
Substrate solution: 2 uM final concentration of Z-FR-AMC (catalog number I-1160, Bachem) dispensed throughout the plate.
Enzyme: 1.5 nM Cruzain final concentration in columns 1, 2, 5-48. Column 1 is neutral (100% activity). Column 2 contained titration of covalent inhibitor K11777, starting concentration 1 mM, then 1:2 dilution in duplicate).
Three uL of enzyme or buffer were dispensed to 1536-well Greiner black solid bottom plates. Compounds and controls (23 nL) were transferred via Kalypsys PinTool. The plates were incubated for 15 min at room temperature, and then 1 uL of substrate solution was added to start the reaction. The plates were immediately transferred to and read 4 times every 30 seconds for 2 min on ViewLux High-throughput CCD imager (Perkin-Elmer) using 360 nm excitation and 450 nm emission fluorescence protocol. The fluorescence intensity difference between the third and the first time points (time lapse of 60 seconds) was used to compute reaction progress.
Potency means the concentration at half of the fitted maximal effect.

Compared with `CCCCOc1ccc(CN2C(=O)C(=O)c3cc(Br)cc(C)c32)cc1OC`, `COc1ccc(CN2C(=O)CC(Cc3ccc(C)cc3)C2=O)cc1OC` (stereo not drawn) is higher in max response, negative = inhibition: -26.4% for the first, -8.47% for the second.

First: CCOC(=O)C1CCN(C(=O)CSc2c3c(nc4ccc(Cl)cc24)CCCC3)CC1
Second: CC(=O)N1CCCc2cc(S(=O)(=O)N3CCC(C(=O)NC4CCCCC4)CC3)ccc21
The max response, negative = inhibition of the first is lower: -19.6% for the first, 8.72% for the second.

First: Cc1cc(C)cc(NC(=O)CCCc2nc(-c3ccccc3Cl)no2)c1
Second: Cc1ccc(NC(=O)CCCn2c(=O)c3cccn3c3ccccc32)cc1Cl
The max response, negative = inhibition of the first is lower: -8.67% for the first, 8.76% for the second.

Going from `Cc1nc2cnc(Nc3ccccc3)nc2n(Cc2ccc(F)cc2)c1=O` to `CSc1nc(Nc2ccc(F)cc2)cc(-c2ccccc2)n1`, the max response, negative = inhibition rises from -10.9% to -2.64%.

Going from `CCNc1ncc2ncc(=O)n(CCc3ccccc3)c2n1` to `CCc1ccccc1NC(=O)c1ccc2nc(CCc3ccccc3)oc2c1`, the max response, negative = inhibition falls from 5.65% to 1.42%.

First: COc1ccc2ncc3c(-c4ccc(C)c(C)c4)nn(CC(=O)NC4CCCC4)c3c2c1
Second: COc1ccc(CCNC(=O)CN2CCC(n3nnc4cc(F)ccc43)CC2)cc1OC
The max response, negative = inhibition of the first is lower: 1.87% for the first, 14.7% for the second.

First: COc1ccc(Cl)cc1NC(=O)CCn1c(=O)c2cccn2c2ccccc21
Second: Cc1cccc(Cn2c(=O)n(CCC(=O)NCCc3ccc(Cl)cc3)c(=O)c3sccc32)c1
The max response, negative = inhibition of the first is higher: 26.4% for the first, 0.837% for the second.

First: COc1cccc2c1cc1c(=O)n(CC(=O)N3CCN(c4ccccc4)CC3)nc(C)n12
Second: Cc1cccc(-n2ncc(C(=O)N3CCN(c4ccc(Cl)cc4)CC3)c2C2CCN(C(=O)OC(C)(C)C)CC2)c1
The max response, negative = inhibition of the first is higher: -2.78% for the first, -21.4% for the second.

Compared with `CCOc1cccc2sc(N3CCN(C(=O)C4CC4)CC3)nc12`, `Cc1ccc(-n2ncc3c(N4CCC(C(N)=O)CC4)ncnc32)cc1` is higher in max response, negative = inhibition: 4.68% for the first, 17.2% for the second.

Going from `COC(=O)c1ccccc1NC(=O)Cn1c(=O)cc(C)c2c(C)nn(-c3cccc(Cl)c3C)c21` to `COC(=O)c1ccccc1NC(=O)c1cnn(-c2ccc(F)cc2)c1-n1cccc1`, the max response, negative = inhibition rises from 1.01% to 3.91%.

Compared with `O=C(Nc1ccc2c(c1)OCO2)c1cc(-c2cccc(Cl)c2)on1`, `CC(C)C(=O)Nc1cccc(C(=O)Nc2ccc3c(c2)OCO3)c1` is lower in max response, negative = inhibition: -7.12% for the first, -8.97% for the second.

Going from `O=C(CCc1nc(CN2CCN(S(=O)(=O)c3ccc(Br)cc3)CC2)no1)N1CCCCC1` to `Cc1ccc(C)c(N2CCN(C(=O)CN3C(=O)COc4ccc(S(=O)(=O)N5CCCCCC5)cc43)CC2)c1`, the max response, negative = inhibition falls from 27% to -9.73%.

First: Cc1ccc(-c2nc3ccccn3c2Nc2c(C)cccc2C)o1
Second: COc1ccc(Nc2nc(-c3ccccc3)cs2)cc1
The max response, negative = inhibition of the first is higher: 0.509% for the first, -15.9% for the second.

First: CC(C)(C)c1ccc(C(=O)NCC(=O)OCN2C(=O)c3ccccc3C2=O)cc1
Second: COc1ccc(C(=O)Nc2cc(C)ccc2NC(=O)COc2ccccc2)cc1
The max response, negative = inhibition of the first is higher: 8.73% for the first, 2.68% for the second.

Compared with `Cc1cccc(NC(=O)/C(=C\c2ccco2)NC(=O)c2ccccc2)c1`, `O=C(/C=C/c1ccco1)Nc1ccc(Oc2ccccc2)cc1` is lower in max response, negative = inhibition: 4.33% for the first, -5.89% for the second.

Compared with `CCc1ccc(NC(=O)CCCc2nnc3n(CCCOC)c(=O)c4sccc4n23)cc1`, `COc1ccc(NC(=O)CCCc2nnc3n(CCC(C)C)c(=O)c4sccc4n23)c(OC)c1` is lower in max response, negative = inhibition: 1.39% for the first, -6.21% for the second.

Compared with `CCCCNC(=S)N/N=C1\CCCCc2ccccc21`, `CCCCCN1CC(O)=C(c2ccccc2)C1=N` is higher in max response, negative = inhibition: -19.4% for the first, -0.607% for the second.

Going from `Cc1ccc(NC(=S)NC2CCCC2)cc1` to `Cc1ccc(S(=O)(=O)N(Cc2nc(-c3ccc(Cl)cc3)no2)C2CCCCC2)cc1`, the max response, negative = inhibition falls from -5.53% to -17.5%.

First: O=C(Nc1cccc(Cl)c1)c1csnn1
Second: O=C1CC(NNc2ccccc2)C(=O)N1c1cccc(Cl)c1 (stereo not drawn)
The max response, negative = inhibition of the first is higher: -5.33% for the first, -28.1% for the second.

Compared with `Cc1cccc2c1-c1sc(C(=O)Nc3ccc(F)cc3F)cc1CO2`, `Cc1ccc(C)c(NC(=O)CSC2=Nc3ccccc3N=C(c3ccc(F)cc3)C2)c1` is higher in max response, negative = inhibition: -26.4% for the first, 1.61% for the second.

First: COc1cc(NS(=O)(=O)c2ccc3c(c2)OCC(C(=O)N2CCCC2)O3)cc(OC)c1 (stereo not drawn)
Second: CCOC(=O)c1cc(-c2ccccc2)n(-c2cccc(C(=O)Nc3cc(OC)cc(OC)c3)c2)c1C
The max response, negative = inhibition of the first is higher: 1.72% for the first, -4.47% for the second.

Compared with `O=C(CCc1nc2ccccc2c(=O)[nH]1)OCC(=O)c1cccc(Cl)c1`, `CCCc1nc2ccccc2c(C(=O)OCC(=O)c2ccc3c(c2)NC(=O)CO3)c1CC` is higher in max response, negative = inhibition: -3.88% for the first, -2.97% for the second.

First: c1ccc(COc2nsnc2N2CCOCC2)cc1
Second: CCCCSc1ncnc2c1sc1nc(N3CCOCC3)c3c(c12)CCCC3
The max response, negative = inhibition of the first is lower: -3.44% for the first, 3.5% for the second.

Compared with `COc1cc2c(cc1OC)C(Nc1ccc(S(N)(=O)=O)cc1)=NC(C)(C)C2`, `COc1cc2c(cc1O)C(SC)=NC(C)(C)C2` is lower in max response, negative = inhibition: 5.29% for the first, -12.8% for the second.

First: CCOc1ccc(N(CC)S(=O)(=O)N2CCCC(C(=O)NCc3ccc(Cl)cc3)C2)cc1 (stereo not drawn)
Second: Cc1oc(-c2ccccc2F)nc1CN1CCC(C(=O)NCCc2ccc(Cl)cc2)CC1
The max response, negative = inhibition of the first is higher: 19.9% for the first, 1.36% for the second.

Going from `c1ccc(Nc2nc(-c3ccncc3)cs2)nc1` to `CCCc1cc(-c2nc(-c3ccc(C)cc3)cs2)ccn1`, the max response, negative = inhibition rises from 2.93% to 13.4%.

Going from `CCN(CC)S(=O)(=O)c1ccc2c(c1)N(CC(=O)NCc1ccccc1)C(=O)CS2` to `O=C1CSC2(C(=O)N(Cc3ccccc3)c3ccccc32)N1c1cccc(F)c1` (stereo not drawn), the max response, negative = inhibition rises from 1.54% to 2.62%.

First: O=C(C(=O)N1CCc2ccccc2C1)N1CCc2ccccc2C1
Second: O=C(CCn1c(SCC(=O)c2ccccc2)nc2ccccc2c1=O)NCc1ccc(F)cc1
The max response, negative = inhibition of the first is higher: -0.495% for the first, -24.2% for the second.

Going from `N#C/C(=C1\CCCN1)c1nc(-c2ccccc2)cs1` to `O=C(Nn1c(-c2ccccc2)nc2ccccc2c1=O)c1ccc([N+](=O)[O-])cc1`, the max response, negative = inhibition rises from -17.6% to 8.42%.

Going from `Cc1ccc(OCC(=O)Nc2ccc(OCc3cc(=O)n4c(C)csc4n3)cc2)cc1C` to `Cc1ccc(C)c(Cn2c(C)c(CNCc3ccc(F)cc3)c(C(=O)O)c2C)c1`, the max response, negative = inhibition rises from -9.52% to 16.1%.

First: CC1=C(C(=O)OCc2ccc(C)cc2)C(c2ccccc2Cl)CC(=O)N1 (stereo not drawn)
Second: CC(=O)c1ccc(NC(=O)C2CCN(S(=O)(=O)c3c(C)noc3/C=C/c3ccc(C)cc3)CC2)cc1
The max response, negative = inhibition of the first is lower: 4.48% for the first, 9.83% for the second.

First: COc1cc2c(cc1/C=C1/NC(=O)N(c3ccccc3)C1=O)OCO2
Second: COc1ccccc1Nc1c2c(nc3ccc(NC(=O)/C=C/c4cc(OC)c(OC)c(OC)c4)cc13)CCCC2
The max response, negative = inhibition of the first is lower: -27.8% for the first, -4.58% for the second.

Going from `Cc1nnc(NC(=O)/C=C/c2ccco2)s1` to `Cc1ccc(OCC(=O)N/N=C\c2ccco2)c(C)c1`, the max response, negative = inhibition rises from -4.39% to 4.92%.

Going from `Cc1cc(C)c(/C=C/c2onc(C)c2S(=O)(=O)N2CCC(C(=O)Nc3ccc(Cl)cc3C)CC2)c(C)c1` to `Cc1cccc(NC(=O)C2CCN(S(=O)(=O)c3c(C)noc3/C=C/c3ccco3)CC2)c1`, the max response, negative = inhibition rises from 0.507% to 2.41%.

For `Cc1noc(/C=C/N(C)C)c1S(=O)(=O)N1CCCC(C(=O)NCc2ccco2)C1` (stereo not drawn), the max response, negative = inhibition was 14.2%.

`O=c1cnc2cnc(Nc3ccccc3)nc2n1Cc1ccc(F)cc1` was tested, and the Potency was 20 µM (active).
For `Cc1ccc(CCNC(=O)Cn2c(-c3cccs3)cc3cc(F)ccc32)cc1`, the Potency was 15.8 µM (active).
In the case of `O=C(Nc1ccc2c(c1)OCO2)c1sc2cc(Cl)ccc2c1Cl`, the Potency is reported as 10 µM (active).
For `O=C(OCN1C(=O)c2ccccc2C1=O)/C(=C\c1ccco1)NC(=O)c1ccccc1`, the Potency was 0.398 µM (active).
With `Cc1ccc(NC(=S)N/N=C2/CCCc3c(C)cc(C)cc32)cc1` the Potency was 31.6 µM (active).
With `CC(C)C[C@H](NC(=O)[C@@H]1O[C@H]1C(=O)O)C(=O)NCCCCN=C(N)N` the Potency was 0.0316 µM (active).
In the case of `Cc1ccc(C(=O)COC(=O)c2cccc(N3C(=O)c4c(C)nc5ccccc5c4C3=O)c2)cc1C`, the Potency is reported as 7.94 µM (active).
With `c1ccc(CSc2ncnc3c2sc2nc(N4CCOCC4)c4c(c23)CCCC4)cc1` the Potency was 3.16 µM (active).
With `COc1cc2c(cc1OC)C(C(C)C)=NC(C)(C)C2` the Potency was 20 µM (active).
With `c1cnc(Nc2nc(-c3ccc4ccccc4c3)cs2)nc1` the Potency was 3.98 µM (active).
`CCCCCN1CC(O)=C(c2nc(-c3ccc(Cl)cc3)cs2)C1=N` was tested, and the Potency was 5.01 µM (active).
With `c1ccc(-c2csc(N3CCc4ccccc4C3)n2)cc1` the Potency was 25.1 µM (active).
With `COc1ccc(N2C(=O)CS(=O)(=O)C23C(=O)N(Cc2ccc(C)cc2)c2ccccc23)cc1Cl` (stereo not drawn) the Potency was 2.51 µM (active).
With `O=C1N/C(=C/c2cccn2-c2ccccc2)C(=O)N1c1cccc(Cl)c1` the Potency was 10 µM (active).
`Cc1ccc(-n2nc3ccc(NC(=O)/C=C/c4ccco4)cc3n2)cc1C` was tested, and the Potency was 12.6 µM (active).
`Cc1ccc(O)c(NC(=O)COc2cc(C)ccc2C)c1` was tested, and the Potency was 31.6 µM (active).
In the case of `Cc1noc(/C=C/c2ccco2)c1S(=O)(=O)N1CCC(C(=O)Nc2ccc(Cl)cn2)CC1`, the Potency is reported as 6.31 µM (active).
In the case of `Cc1noc(/C=C/c2ccco2)c1S(=O)(=O)N1CCC(C(=O)N2CCc3ccccc32)CC1`, the Potency is reported as 15.8 µM (active).
In the case of `O=C(Nn1c(SCc2ccc([N+](=O)[O-])cc2)nc2ccccc2c1=O)c1ccc(F)cc1`, the Potency is reported as 10 µM (active).
